Screens: PubChem, National Center for Advancing Translational Sciences (NCATS)
APEX1 inh = APE1 (human) endonuclease inhibition; P27695; hit rate 0.35% among 350,000; Potency, µM (top dose mostly 65.8 µM), without a hit: top-dose activity change, negative = inhibition, actives largely listed as inhibitors; recombinant APE1, TAMRA/BHQ-2 abasic DNA cleavage fluorescence; AID 2517;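 note: plate controls were vehicle for no effect and reference inhibitor for full effect; nearly all actives have a fitted effect of over 55% in size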
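Readout is kinetic fluorescence (ex 525, em 598 nm) from cleavage of 50 nM TAMRA/BHQ-2 THF abasic duplex by 0.75 nM APE1, compound added 15 min beforehand at RT.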
TRb SRC2 PPI = TRbeta-SRC2 interaction inhibition; TRbeta-SRC2 peptide binding, fluorescence polarization; receptor liganded with 1 µM T3; AID 1469; P10828; Potency, µM (doses to about 106 µM), for inactives: at the highest dose activity change, negative = inhibition, most hits filed as inhibitors; hit rate 0.065% among 280,000;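 note: plate controls were bound peptide for no effect and peptide without receptor for full effect; nearly all actives have a fitted effect of over 50% in size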
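Read-out is fluorescence polarization (555 nm excitation, 632 nm emission) of a Texas Red SRC2 coactivator peptide; loss of signal reflects blocked binding to human TRb ligand-binding domain in the presence of 1 uM T3.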
RECQ1 inh = inhibitors of human RECQ1 DNA helicase | Potency, µM (highest dose often 57.3 µM), without a hit: at the top dose activity, negative = inhibition, most hits filed as inhibitors | hit rate 0.54% among 240,000 | AID 2549 | P46063 | RECQ1 DNA unwinding, red fluorescence kinetic read;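 note: plate controls were vehicle for no effect and no enzyme for full effect; nearly all actives have a fitted effect of over 30% in size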
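50 nM RECQ1T1 preincubated 15 min with compound in Tris pH 8.0 buffer with MgCl2, DTT, Tween-20 and 2.5 ug/ml poly(dI-dC); started with 200 nM TAMRA/BHQ-2 forked duplex and 2 mM ATP. Unwinding read as fluorescence (525/598 nm), two reads 2 h apart.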
BLM helicase inh-1 = Bloom syndrome helicase (human) inhibition; recombinant BLM DNA unwinding, fluorescence dequenching; Potency, µM (series often up to 56.1 µM), for inactives: at the top dose activity change, negative = inhibition, usual class: inhibitors; hit rate 0.2% among 350,000; P54132;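 note: plate controls were vehicle for no effect and no enzyme for full effect; nearly all actives have a fitted effect of over 35% in size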
WRN helicase inh-1 = inhibitors of human WRN helicase | WRN helicase unwinding, fluorescent forked duplex, kinetic | Potency, µM (doses to about 114 µM), without a hit: at the highest dose activity change, negative = inhibition, most hits filed as inhibitors | hit rate 0.46% among 360,000 | AID 651768; note: % is set by controls: 0 for no effect and ±100 for the full control effect; nearly all actives have a fitted effect of over 55% in size
Target sequence (Q14191 whole entry, looked up): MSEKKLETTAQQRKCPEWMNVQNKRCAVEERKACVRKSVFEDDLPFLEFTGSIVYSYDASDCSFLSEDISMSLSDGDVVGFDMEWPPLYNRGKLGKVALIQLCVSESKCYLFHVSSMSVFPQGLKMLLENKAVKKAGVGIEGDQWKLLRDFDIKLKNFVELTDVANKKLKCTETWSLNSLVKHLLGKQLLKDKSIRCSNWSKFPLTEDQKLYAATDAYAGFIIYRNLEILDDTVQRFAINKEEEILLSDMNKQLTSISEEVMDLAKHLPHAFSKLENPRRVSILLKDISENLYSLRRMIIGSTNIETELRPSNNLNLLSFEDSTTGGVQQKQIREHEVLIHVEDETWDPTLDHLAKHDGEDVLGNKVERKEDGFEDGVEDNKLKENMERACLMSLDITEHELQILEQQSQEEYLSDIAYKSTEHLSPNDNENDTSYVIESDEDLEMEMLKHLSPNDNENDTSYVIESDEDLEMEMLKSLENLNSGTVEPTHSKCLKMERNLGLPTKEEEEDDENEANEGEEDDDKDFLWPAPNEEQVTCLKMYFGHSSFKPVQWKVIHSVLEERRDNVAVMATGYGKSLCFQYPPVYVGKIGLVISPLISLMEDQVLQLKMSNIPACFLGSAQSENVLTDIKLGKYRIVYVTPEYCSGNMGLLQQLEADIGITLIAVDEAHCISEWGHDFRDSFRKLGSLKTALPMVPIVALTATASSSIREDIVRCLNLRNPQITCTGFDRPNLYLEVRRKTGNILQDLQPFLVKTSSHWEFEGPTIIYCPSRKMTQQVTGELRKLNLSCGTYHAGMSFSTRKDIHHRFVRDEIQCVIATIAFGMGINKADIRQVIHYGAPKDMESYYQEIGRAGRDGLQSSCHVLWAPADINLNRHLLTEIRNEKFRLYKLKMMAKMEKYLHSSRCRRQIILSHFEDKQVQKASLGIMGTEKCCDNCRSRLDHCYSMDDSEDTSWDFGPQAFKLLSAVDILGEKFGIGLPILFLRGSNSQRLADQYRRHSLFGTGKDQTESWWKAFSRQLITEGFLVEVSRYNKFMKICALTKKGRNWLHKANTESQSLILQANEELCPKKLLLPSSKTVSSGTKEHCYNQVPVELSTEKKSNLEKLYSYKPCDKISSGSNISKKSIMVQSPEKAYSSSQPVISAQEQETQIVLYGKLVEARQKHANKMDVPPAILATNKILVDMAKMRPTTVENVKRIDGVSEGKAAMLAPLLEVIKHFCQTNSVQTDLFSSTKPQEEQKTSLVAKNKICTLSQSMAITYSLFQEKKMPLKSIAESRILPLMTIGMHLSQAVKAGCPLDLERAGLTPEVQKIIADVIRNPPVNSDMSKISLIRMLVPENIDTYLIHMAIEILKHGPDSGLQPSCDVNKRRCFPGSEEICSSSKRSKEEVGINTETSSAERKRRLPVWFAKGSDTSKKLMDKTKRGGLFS
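Kinetic fluorescence helicase assay: unwinding of a quenched forked DNA duplex (100 nM final) with 2 mM ATP final raises red fluorescence (525/598 nm). Compounds sat 15 min at room temperature with 20 nM WRN beforehand.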
TexasRed fluor = counter-screen for TRb-SRC2 inhibitors: fluorescence interference; TRb/SRC2 Texas Red total fluorescence interference; Potency, µM (top dose mostly 106 µM), without a hit: at the top dose fluorescence change, negative = quenching; hit rate 0.29% among 280,000; active = well fitted curve in either direction with a large enough effect; inconclusive = small, poorly fitted or top-dose-only effect; note: % is set by controls: 0 for no effect and ±100 for the full control effect
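Human TRβ ligand-binding domain (0.6 uM) and Texas Red SRC2 peptide (20 nM) in Tris buffer with 1 uM T3 and 5% DMSO were incubated with pinned compound for 5 hr at ambient temperature. Total fluorescence was computed as S + 2P (555/632 nm).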
RECQ1 inh conf = confirmation of human RECQ1 helicase inhibitors. RECQ1 helicase DNA unwinding, fluorescence. shares compounds with RECQ1 inh. Potency, µM (series often up to 229 µM), for the others: at the top dose activity change, negative = inhibition, actives largely listed as inhibitors. AID 2708. hit rate 28% among 610; note: % is set by controls: 0 for no effect and ±100 for the full control effect; nearly all actives have a fitted effect of over 45% in size
RECQ1 ADP FP = ADP displacement flagged in RECQ1 inhibitor counter-screen | shares compounds with RECQ1 inh | ADP fluorescence polarization displacement counterscreen | Potency, µM (series often up to 228 µM), without a hit: top-dose activity change, negative = inhibition, hits mostly inhibitors | hit rate 27% among 530; note: % is set by controls: 0 for no effect and ±100 for the full control effect; nearly all actives have a fitted effect of over 45% in size
WRN helicase inh-2 = confirmation of human WRN helicase inhibitors; Potency, µM (highest dose often 57.1 µM), inactives show top-dose activity, negative = inhibition, hits mostly inhibitors; AID 720497; hit rate 63% among 610; WRN helicase DNA unwinding, fluorescence kinetic; shares compounds with WRN helicase inh-1; note: nearly all actives have a fitted effect of over 65% in size
TO displacement = binds DNA, flagged in WRN inhibitor counterscreen; thiazole orange DNA binding displacement, fluorescence; hit rate 10% among 610; Potency, µM (top dose mostly 57.1 µM), for inactives: at the top dose activity change, negative = inhibition, actives largely listed as inhibitors; shares compounds with WRN helicase inh-1;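 note: drop in dye fluorescence marks compound binding to DNA; % is set by controls: 0 for no effect and ±100 for the full control effect; nearly all actives have a fitted effect of over 60% in size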
BLM helicase inh-2 = BLM helicase inhibition, WRN selectivity check; shares compounds with WRN helicase inh-1; Recombinant BLM helicase DNA unwinding, red fluorescence; Potency, µM (highest dose often 57.1 µM), for inactives: top-dose activity change, negative = inhibition, actives largely listed as inhibitors; hit rate 60% among 610; AID 720503; note: nearly all actives have a fitted effect of over 60% in size
Starred values were filed as active, the others as inactive; i = inactive; ? = inconclusive; / = not tested or not shown; [ ] = another dose, or the depositor's remark. In the library only some 0.91% were active in any assay of this set; here they are far more common. Unless noted, calls come from the whole dose curve; as a rule, active = well fitted curve in the direction sought with a large enough effect; inconclusive = small, poorly fitted or top-dose-only effect, or another doubt; inactive = no such curve, though single readings can be large; an effect the other way counts as inactive or inconclusive. Potency is the fitted concentration of half-maximal effect.

SMILES | APEX1 inh | TRb SRC2 PPI | RECQ1 inh | BLM helicase inh-1 | WRN helicase inh-1 | TexasRed fluor | WRN helicase inh-2 | TO displacement | BLM helicase inh-2 | others
CC1(C)Cc2c(sc(NC(=O)C(=O)NCCCN3CCOCC3)c2C#N)CO1 | 39% | / | / | -1% | 1% | / | / | / | /
CC1=NOC(=O)/C1=C\c1ccc(-c2ccc(Cl)cc2Cl)o1 | -6% | -17% | -14% | -10% | ? | -1% | 24µM* | ? | 22µM*
CCOC(=O)C1=C(C)N=c2sc(=Cc3ccc(OCC(=O)O)cc3)c(=O)n2C1c1ccc(Cl)cc1 (stereo unspecified) | / | / | / | / | ? | / | 7.6µM* | 357% | 3.4µM*
COc1ccc(Sc2ccc(/C=C3\C(=O)NN(c4ccccc4)C3=O)o2)cc1 | -7% | -5% | 10µM* | -21% | ? | -15% | 22µM* | -18% | 22µM* | RECQ1 inh conf=-14%[114 µM]
CSc1cc2c(s1)c1cnn(Cc3cccc(N)c3)c(=O)c1n2C | / | / | / | / | / | / | -12% | -8% | ?
N=C1/C(=C\c2ccc(Br)o2)C(=O)N=C2SC(CC(=O)N3CCOCC3)=NN12 | -17% | / | / | -8% | 35µM* | / | ? | -10% | ?
Cc1ccc(CNc2ncc(N3CCCCC3)cn2)cc1 | 13% | / | / | / | / | / | / | / | /
Cc1ccc(NC(=O)c2cc(-c3ccco3)nc3ccccc23)cc1S(=O)(=O)N1CCOCC1 | ? | 27% | ? | -19% | ? | ? | / | / | /
COc1cccc2c1C(=O)c1c(O)c3c(c(O)c1C2=O)CC(O)(C(C)=O)CC3OC1CC(O)C(O)C(C)O1 (stereo unspecified) | / | / | / | / | 3µM* | / | 22µM* | 297% | 22µM*
C/C(N)=C(/C#N)C(=O)CSc1nnc(Nc2cccc(C)c2)s1 | ? | 5% | -10% | -15% | ? | -7% | -26% | -6% | ?
O=C(N/N=C/c1ccncc1)c1cccc(S(=O)(=O)Nc2ccc(Cl)cc2)c1 | 15% | 6% | i | ? | 22µM* | -4% | 14µM* | 31% | 12µM*
CC1=NN(c2cccc(C(=O)O)c2)C(=O)/C1=C\C=C\c1ccco1 | 2% | 8% | 0% | 18% | 4.7µM* | 1% | 1.5µM* | -21% | 0.96µM*
COc1cc(N=Nc2cccc(S(N)(=O)=O)c2)c2ccccc2c1N | ? | 2% | i | 4µM* | ? | -18% | ? | ? | ?
COc1ccc(CCn2c(C)ccc2C)cc1OC | 0% | -4% | -25% | -1% | / | -3% | / | / | /
O=C(NCc1n[nH]c(=S)n1-c1cccc(C(F)(F)F)c1)c1ccc(S(=O)(=O)N2CCCC2)cc1 | 25% | -5% | i | -1% | 1% | -6% | / | / | / | RECQ1 inh conf=-4%;RECQ1 ADP FP=8%
CO/N=C(/C)CCC(=O)OC[C@@H]1O[C@H](C#Cc2ccccc2)C=C[C@@H]1Oc1ccc(C)cc1 | 5%[12.4 µM] | 0%[11.2 µM] | i[11.5 µM] | -3%[12.4 µM] | / | -2%[11.2 µM] | / | / | /
CC(NC(=O)COC(=O)/C=C/c1ccc([N+](=O)[O-])cc1)c1ccccc1 (stereo unspecified) | -4% | -5% | -16% | -7% | ? | -2% | -3% | -4% | -7%
Cc1cc(/C=C2/C(=N)N3C(=NC2=O)SN=C3S(C)(=O)=O)c(C)n1-c1ccccc1F | 23% | -2% | -28% | -11% | -12%[57.1 µM] | -2% | / | / | /
Oc1ccc(C2CNCCc3c2cc(O)c(O)c3Cl)cc1 (stereo unspecified) | -4% | -7% | 22µM* | -21% | ? | 3% | 19µM* | -1% | 24µM* | RECQ1 inh conf=?;RECQ1 ADP FP=45µM*
COc1c(O)cc2c(c1O)[C@@H]1O[C@H](CO)[C@@H](O)[C@H](O)[C@H]1OC2=O | 8% | / | / | -2% | -1% | / | / | / | /
COc1ccc(S(=O)(=O)Nc2cc(OC)cc3cccnc23)cc1 | -2% | -6% | -1% | 0% | / | -1% | / | / | /
O=C(O)c1ccccc1NS(=O)(=O)c1ccc(NN=Cc2ccccc2F)c([N+](=O)[O-])c1 | ? | / | / | / | 79µM* | / | 24µM* | ? | 22µM*
CCCN(CCC)CCCNC(=O)c1cc2c(-c3ccc(OC)c(OC)c3)nn(C)c2s1 | -27% | 3% | / | -8% | -6%[11.6 µM] | -5% | 19µM* | -30% | ?
COc1cc(C(=O)O[C@@H]2CC3CC[C@]2(C)C3(C)C)ccc1O | -9% | -2% | 1% | -16% | / | -1% | / | / | /
O=C(CN1C(=O)/C(=C/c2ccco2)SC1=S)Nc1ccc(O)c(C(=O)O)c1 | -28% | / | / | -8% | -1% | / | / | / | /
SMILES | APEX1 inh | TRb SRC2 PPI | RECQ1 inh | BLM helicase inh-1 | WRN helicase inh-1 | TexasRed fluor | WRN helicase inh-2 | TO displacement | BLM helicase inh-2 | others
CC(=O)Oc1ccc2c(c1)Oc1cc(OC(C)=O)ccc1C21OC(=O)c2ccccc21 | 9% | -12% | -6% | 249% | -18% | -68% | / | / | /
CSC1SCC2C(=O)N(C)C(C(C)C)C(=O)OCC(NC(=O)c3cnc4ccccc4n3)C(=O)NC(C)C(=O)N(C)C1C(=O)N(C)C(C(C)C)C(=O)OCC(NC(=O)c1cnc3ccccc3n1)C(=O)NC(C)C(=O)N2C (stereo unspecified) | / | / | / | / | 0.53µM* | / | 0.34µM* | ? | 0.54µM*
COC(=O)c1c(C)[nH]c(C(=O)CN(C)CC(=O)Nc2cccc(F)c2)c1C | -17% | / | / | / | -5% | / | / | / | /
O=C(N/N=C/c1ccc(-c2ccc(S(=O)(=O)Nc3ncccn3)cc2)o1)c1cc2ccccc2cc1O | ? | ? | 3.5µM* | ? | 8.9µM* | 16µM*[quencher] | 6.8µM* | ? | 15µM* | RECQ1 inh conf=45µM*;RECQ1 ADP FP=-12%[91.9 µM]
COc1ccccc1-c1nnc(SCC(=O)Nc2nc(-c3ccccc3)cs2)n1C | 1% | 2% | -7% | 7% | -9% | 1% | / | / | / | RECQ1 inh conf=0%;RECQ1 ADP FP=8%
O=C(/C=C/c1cccc2ccccc12)c1ccncc1 | 3% | -4% | -6% | -7% | ? | -3% | -17% | -11% | -14%
O=C(Nc1cc(-c2ccccc2)nn1-c1ccccc1)c1ccccc1F | -9% | / | / | / | 2% | / | / | / | /
COCCn1c(SCC(=O)NCc2ccc(OC)c(OC)c2)nc2ccccc21 | 64% | / | / | 1% | -4% | / | / | / | /
